Results taken from publication PMC4336329 (PLoS ONE, 2015).
Among all 310,000 compounds or so, about 14,000 (4.5%) showed an effect of 50% or more. Effects have a minus sign here. This is one part of a sample in which strong results are shown more often than they occur.

Each molecule was assayed against human ether-à-go-go-related gene (hERG) potassium channel (human, UniProt Q12809) (assay: primary screen, population patch clamp on CHO cells stably expressing hERG; higher = less effect of the substance).
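Further: peak tail current of the secondary pulse compared with the same well before compound.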

Chain of human ether-à-go-go-related gene (hERG) potassium channel (Q12809 whole entry, looked up): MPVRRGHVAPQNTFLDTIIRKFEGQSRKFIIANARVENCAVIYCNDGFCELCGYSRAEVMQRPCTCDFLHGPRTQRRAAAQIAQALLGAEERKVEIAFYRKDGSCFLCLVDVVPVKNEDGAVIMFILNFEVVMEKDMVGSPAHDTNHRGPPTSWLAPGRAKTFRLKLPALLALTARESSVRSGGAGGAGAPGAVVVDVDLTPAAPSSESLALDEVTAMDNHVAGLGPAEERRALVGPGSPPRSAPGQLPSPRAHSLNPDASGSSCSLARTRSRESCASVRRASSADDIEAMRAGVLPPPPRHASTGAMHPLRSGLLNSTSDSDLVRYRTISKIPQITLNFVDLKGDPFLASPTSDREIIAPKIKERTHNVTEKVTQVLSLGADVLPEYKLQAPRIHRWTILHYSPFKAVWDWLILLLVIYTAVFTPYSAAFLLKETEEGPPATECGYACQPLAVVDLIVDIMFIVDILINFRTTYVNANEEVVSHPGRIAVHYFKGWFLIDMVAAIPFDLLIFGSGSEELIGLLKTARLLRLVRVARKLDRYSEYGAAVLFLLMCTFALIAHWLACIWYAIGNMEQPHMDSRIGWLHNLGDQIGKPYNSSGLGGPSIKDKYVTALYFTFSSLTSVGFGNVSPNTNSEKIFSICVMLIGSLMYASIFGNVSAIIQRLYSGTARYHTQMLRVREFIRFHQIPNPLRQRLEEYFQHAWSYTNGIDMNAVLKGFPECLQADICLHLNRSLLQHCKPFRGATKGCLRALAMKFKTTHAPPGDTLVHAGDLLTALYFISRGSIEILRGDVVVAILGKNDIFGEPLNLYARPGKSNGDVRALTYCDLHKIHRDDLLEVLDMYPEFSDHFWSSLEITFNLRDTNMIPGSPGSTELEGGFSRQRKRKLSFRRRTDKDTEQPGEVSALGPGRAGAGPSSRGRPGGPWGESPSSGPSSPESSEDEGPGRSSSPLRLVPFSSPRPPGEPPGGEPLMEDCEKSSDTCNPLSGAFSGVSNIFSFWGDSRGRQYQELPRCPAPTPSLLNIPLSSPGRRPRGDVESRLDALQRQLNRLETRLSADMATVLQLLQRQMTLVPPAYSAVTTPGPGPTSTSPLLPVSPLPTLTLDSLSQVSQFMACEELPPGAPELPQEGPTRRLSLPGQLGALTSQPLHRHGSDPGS

SMILES | hERG current change (%, negative = inhibition) at 10uM [%]
C[C@H]1C=C(C(=O)N2CCN(Cc3ccc4c(c3)OCO4)CC2)O[C@@H](OCc2ccc(CO)cc2)C1 | -70.7
CCn1c(CNC(=O)c2ccccc2Br)nnc1SCC(=O)NC1=NCCS1 | 27.9
O=C(COC(=O)c1ccc(Cl)c(S(=O)(=O)N2CCCC2)c1)NCc1cccs1 | -39.8
Cc1nc2c(c(=O)n1CCC1=CCCCC1)c1nc3ccccc3nc1n2/N=C/c1ccco1 | -22
CN(C)S(=O)(=O)c1cccc(NC(=O)c2cccc(S(=O)(=O)N3CCCCC3)c2)c1 | -27.9
O=C(NCc1ccco1)/C(=C\C=C\c1ccccc1)NC(=O)c1ccccc1Br | -70.5
Cc1cc(NC(=O)C(C)SCC(=O)Nc2ccccc2N2CCCC2)no1 (centres unmarked) | 15.1
Cc1ccc(S(=O)(=O)N2CCC(C(=O)NCCc3ccccc3)CC2)cc1 | -0.42
CC1CN(Cc2ccccc2)c2nc3c(c(=O)n(C)c(=O)n3C)n2C1 (centres unmarked) | -36.1
COc1ccc(C(=O)Nc2ccc(Br)cn2)cc1S(=O)(=O)N1CCOCC1 | -57.9
Cc1ccc(-n2cc(CN3CCNC(=O)CC3)c(-c3cccc(C)c3)n2)cc1 | -0.817
CCCOc1ccc(S(=O)(=O)N2CCCC2)cc1[N+](=O)[O-] | -30.1
Cc1cc(C)n2nnnc2n1 | 18.5
O=C(Cn1c(=O)c2cccn2c2cccnc21)NCCCN1CCN(c2ccc(F)cc2)CC1 | -76.4
CCn1c(SCC(=O)Nc2cc(S(=O)(=O)N3CCOCC3)ccc2OC)nnc1-c1ccncc1 | 13.8
COc1ccc2[nH]c(C)c(CCNC(=S)Nc3cccc(C)c3C)c2c1 | 15.9
CN(Cc1ccccc1)C(=O)Nc1ccccc1 | 7.49
CC1CCN(CCCn2c(=S)[nH]c3ccccc3c2=O)CC1 | -56.9
COc1ccc(N2CCN(C(=O)C3CCCN(S(=O)(=O)c4ccc(C)cc4)C3)CC2)cc1 (centres unmarked) | -53.4
CCCN1C(=O)CC(C(=O)OC)=C1C | 12.9
COc1ccccc1CNC(=O)c1cc2c(s1)CS(=O)(=O)C2 | 10.3
CCCn1c2c(c(=N)c3c1CCC3)CCC2.I | 7.05
C#CCOCCOCCOCCNc1nc(N2CCN(C(=O)[C@H](Cc3ccc(O)cc3)n3cc([C@@H](N)C(C)CC)nn3)CC2)nc(N2CCN(C(=O)[C@H](CCCCN)n3cc([C@@H](N)CC(C)C)nn3)CC2)n1.Cl (some centres unmarked) | 6.05
COc1ccc(Cc2nnc(SCC(=O)Nc3ccc(C)cc3C)[nH]c2=O)cc1 | -16.8
CN1CCc2nc(NC(=O)COc3ccc4ccccc4c3)sc2C1 | -56.2

SMILES | hERG current change (%, negative = inhibition) at 10uM [%]
CC(=O)Nc1ccc(SC[C@H](Cc2ccccc2)N2CCN(CCc3ccccc3)CCC2=O)cc1 | -55.9
CN(C)CCNC(=O)c1ccc2c(c1)N(Cc1ccc(F)cc1)CCS2 | -32.8
O=c1c2c(-c3ccc(Cl)cc3)csc2nc2n1CCC2 | -28.9
OC(CNCCc1ccc(C(F)(F)F)cc1)COc1cccc2ccccc12 (centres unmarked) | -36.5
CCOP(=O)(OCC)C(Nc1cccc([N+](=O)[O-])c1)c1ccccc1 (centres unmarked) | -18.4
COCCCNC(=O)Cn1nc(-c2ccccc2OC)ccc1=O | 18
COc1cc2ccccc2cc1C(=O)Nc1ccccc1N1CCN(S(C)(=O)=O)CC1 | 6.35
CCOC(=O)C1CCCN(c2c(N3CCOCC3)c(=O)c2=O)C1 (centres unmarked) | -0.407
Cc1cc(-n2c(=O)c(C#N)cc3c(=O)n4cccc(C)c4nc32)no1 | -65.1
Cn1cnnc1Sc1cc(N2CCN(S(=O)(=O)c3ccc(Cl)c(Cl)c3)CC2)ccc1[N+](=O)[O-] | -10.6
CCOC(=O)CCSCC(=O)Nc1cc(C)on1 | -3.91
Cc1ccc(N2CCC(N3CCN(C)C(CCO)C3)CC2)cc1 (centres unmarked) | 12.8
COc1ccc2cc(CN(Cc3ccco3)Cc3nnnn3C3CCCCC3)c(=O)[nH]c2c1 | -19.4
COc1cc(C2/C(=C(/O)c3ccccc3)C(=O)C(=O)N2c2ccccn2)ccc1O (centres unmarked) | 25.1
CN1CCN(c2ccc(S(=O)(=O)N3CCCCC3)cc2NC(=O)c2ccc(F)cc2F)CC1 | -68.4
Clc1ccc(N2CCN(/N=C/c3cccnc3)CC2)cc1 | -1.21
CC(Nc1nc(N2CCNCC2)nc2ccccc12)c1ccccc1 (centres unmarked) | -66.2
CCOc1ccccc1N1CCN(Cc2c(C)n(C)n(-c3ccccc3)c2=O)CC1 | -20.5
COc1cccc(NC(=S)NNC(=O)c2ccccc2OC(F)F)c1 | 12.3
Cc1ccc(-n2c(SCC(=O)NCc3ccco3)nnc2-c2cccnc2)cc1 | -60.8
CC1Cc2ccccc2N1C(=O)CSc1nnc2n1C(C)(C)Cc1ccccc1-2 (centres unmarked) | -3.06
N#Cc1ccc(CN2CCN(C(=O)c3ccc(S(=O)(=O)N4CCCCCC4)cc3)CC2)cc1 | -40.9
CCOC(=O)c1cnc(SCC(=O)OC)nc1N | 52.5
COc1ccc(OC)c(C(=O)NC(CC(N)=O)c2ccc(N3CCC(Cc4ccccc4)CC3)c([N+](=O)[O-])c2)c1 (centres unmarked) | -5.07
CCCOc1ccc(C(=O)N2CCCc3ccccc32)cc1 | -26

SMILES | hERG current change (%, negative = inhibition) at 10uM [%]
O=C(Cn1ncc2c(=O)oc3ccccc3c21)NCCC1=CCCCC1 | -3.92
OCCC1CN(Cc2nc3c(s2)CCCC3)CCN1Cc1ccsc1 (centres unmarked) | -14.6
COCC(C)N1CCC(n2nccc2NC(=O)c2ccccc2Cl)CC1 (centres unmarked) | -47.9
CCc1nccn1CCC(=O)NC1CC(C)(C)Cc2c1cnn2-c1ccc(C)cc1 (centres unmarked) | -22.1
COc1ccc(S(=O)(=O)NCc2cccnc2)cc1C | 17.1
CCc1ccccc1NC(=O)N1CCCC(CCC(=O)N(C)CCc2ccccn2)C1 (centres unmarked) | 13.1
COc1ccccc1Oc1nc(C)c(C(C)=O)cc1C#N | 14.8
Cc1ccc(C)c(CN2CCCN(C(=O)Cn3ncc4c3-c3ccccc3OC4)C2)c1 | -2.82
CN(c1ccccc1)S(=O)(=O)c1cccc(C(=O)NCc2ccccc2)c1 | -18.3
COC(=O)c1ccccc1NC(=O)CN1CCN(Cc2ccccc2)CC1 | -74.5
CNCCOc1ccc(Cl)c(Cl)c1.O=C(O)C(=O)O | 12.8
Cc1ccc(C(=O)N2CC(=O)Nc3ccc(F)cc3C2c2ccccc2)cc1 (centres unmarked) | -4.56
O=C(c1cccc(C(F)(F)F)c1)C1CCCN(C(=O)CCc2cnccn2)C1 (centres unmarked) | -15.6
Cc1cc(C)c2c(CN3CCOCC3)cc(=O)oc2c1 | -7.28
CC(C)C(=O)Nc1ccc(C(=O)NNC(=O)c2ccco2)cc1 | 7.75
O=C(NCCc1ccc(Cl)cc1)c1ccc(CNc2c(N3CCOCC3)c(=O)c2=O)cc1 | 25.7
Cc1ccc(CN2C(=O)CCC2C(=O)NCCN(CC(C)C)CC(C)C)cc1 (centres unmarked) | -13.4
CN(Cc1nccn1C)C(=O)C1CCC(=O)N(Cc2cccc(C(F)(F)F)c2)C1 (centres unmarked) | -9.93
CN(C)c1ccc(/C=C/c2nc3ccccc3s2)cc1 | 17.7
O=C(Nc1cc(C(F)(F)F)cc(C(F)(F)F)c1)c1ccc(Cn2cc(C(F)(F)F)ccc2=O)cc1 | 22
CCCOc1ccc(-c2c(C(=O)N/N=C(\C)c3ccco3)nnn2-c2nonc2N)cc1 | 22.5
O=C(Cn1[nH]c(=O)c2ccccc2c1=O)OCC(=O)c1ccccc1Cl | -0.463
CCOC(=O)COc1ccc2c(c1)C(=O)CC1(CCN(C(C)=O)CC1)O2 | -19.7
COc1ccc(-c2nc(C)ncc2-c2csc(C)n2)c(O)c1 | 11
O=C(CN1CCN(C/C=C/c2ccccc2)CC1)Nc1ccc(F)cc1F | -78.1

SMILES | hERG current change (%, negative = inhibition) at 10uM [%]
CC#CCN(Cc1ccco1)C(=O)c1ccc(OC2CCN(Cc3ccccn3)CC2)cc1 | -60.3
S=C(Nc1ccccc1Cl)N(CCN1CCCCC1)Cc1ccco1 | -42.3
CC(C)CNC(=O)c1nn(Cc2ccccc2)c(=O)c2ccccc12 | -16
Cl.NC(=NCc1ccccc1)NC(=O)c1nc(Cl)c(N)nc1N | -54.2
COc1ccc(-c2cc3c(=O)n(CC(=O)NCCCN4CCN(Cc5ccccc5)CC4)ncn3n2)cc1 | -54.8
CCOC(=O)c1c(C)n(-c2ccc(C)cc2)c2ccc(O)c(CN(C)C)c12.Cl | -74.2
CCNC(=S)N/N=C/c1c(Cl)cccc1Cl | 18.1
COc1ccc(Cl)cc1NC(=O)c1noc(C)c1[N+](=O)[O-] | -29.5
CC(=O)OC1c2c(ccc3ccc(=O)oc23)OC(C)(C)C1OC(=O)CC(C)C (centres unmarked) | -30.4
CCOC(=O)C1(Cc2ccc(Cl)cc2)CCN(C2CCC2)CC1 | -44.9
CCOc1ccc(OCc2cccc(C(=O)N(CC)CC)c2)cc1 | -67.6
CCn1cc(C(=O)NCc2ccco2)c(=O)c2ccc(C)nc21 | 16.9
O=C(NCc1ccco1)/C(=C\C=C\c1ccccc1)NC(=O)c1ccco1 | -38.3
O=C(CN1C(=O)c2ccccc2C1=O)Nc1ccccc1 | -0.118
CC(=O)c1ccc(N2CCCC2)c(F)c1 | 1.88
COc1ccc(C(=O)Nc2ccc(Cl)cc2C(=O)NCc2ccco2)cc1 | -0.702
CC(C)(C)CC(=O)Nc1nn[nH]n1 | 24.3
COc1ccccc1N1CCN(C(=O)COc2ccc(S(=O)(=O)NC(C)C)cc2)CC1 | -4.64
COCCNC(=O)c1cc2ncc(Br)cn2n1 | 5.41
O=C(O)CCC(=O)NCc1ccc(F)cc1 | -7.12
O=C(Cc1coc2cc3c(cc12)CCC3)OCc1cc(=O)n2c(n1)sc1ccccc12 | 4.53
Brc1cc2c(cc1/C=N/Nc1nc(N3CCCC3)nc(N3CCOCC3)n1)OCO2 | -51.3
CC1CN(S(=O)(=O)c2cccs2)CC(C)O1 (centres unmarked) | -3.7
